ChEMBL document CHEMBL3988442, “University of Dundee, Small-Polar-MMV Screening Library” (2021)
About 13,000 (27%) of roughly 48,000 compounds showed an effect of 50% or more. The list shows a part of the results.

tested on: Wolbachia pipientis; assay: Anti-Wolbachia Cell-Based Screen; format: functional; set-up: scale not given: in the data most compounds retested in dose-response had high values; details: 5 µM

| Compound | Percent Effect [%] |
| --- | --- |
| COC(=O)c1cnc(C(=O)N(c2ccc(OC)c(F)c2)C(C)C)cn1 | -7.917 |
| c1cncc(-n2cnnc2CC2CCNCC2)c1 | -4.344 |
| COc1ncccc1C(=O)N1CCN(C(=O)Cc2ccccn2)CC1 | 10.82 |
| CN(Cc1ccco1)C(=O)CN1CCOC(Cn2cccn2)C1 (stereo not given) | 126.4 |
| O=C(CN1CCOCS1(=O)=O)NCc1ccccc1 | -2.644 |
| Cc1ccc(CNC(=O)c2nc3c(o2)CN(c2ncccn2)C3)o1 | -19.04 |
| CC1(C)CN(C(=O)c2ccc3nncn3c2)CCS1 | -32.23 |
| Cc1csc(-c2cccc(NC(=O)NCC(C)(C)C(N)=O)c2)n1 | 1.71 |
| COCc1csc(NC(=O)NCc2ncccc2C)n1 | -7.53 |
| CCn1ccnc1CNC1CC(=O)N(CCc2cccc(Cl)c2)C1 (stereo not given) | 120.9 |
| CC(C)[C@@H]1CN(C(=O)CN(C)Cc2ccc(F)cc2)C[C@H]1C(=O)O | -17.02 |
| CCN1CCOCC2(CCCN(c3nncs3)C2)C1 (stereo not given) | -9.534 |
| NC(=O)CSc1ccccc1NCc1nc(C2CC2)no1 | -3.279 |
| Nc1ncnc2c1ncn2[C@H]1CCN(Cc2ccsc2)CC[C@@H]1O | 125.5 |
| CCn1c(C2CCCN(S(=O)(=O)C3CC3)C2)nn(CCN(C)C)c1=O (stereo not given) | 1.006 |
| CC(=O)NC[C@@H]1C=C(C)[C@H](CC(=O)NCCN(C)C)C[C@H]1C(C)C | 6.725 |
| CC(=O)N1CCC2(CCN(C(=O)c3ccc(C)c(C(F)(F)F)c3)CC2)C1 | 5.655 |
| CCn1c(CN2CCOC(Cn3cncn3)C2)nc2cc(F)ccc21 (stereo not given) | 8.019 |
| O=C1NCCN1C1CCN(Cc2nc(-c3ccccc3)no2)CC1 | 96.78 |
| O=C(NC[C@H]1C[C@@H]2CN(C(=O)c3ccno3)C[C@@H]2O1)C1CCC1 | 2.338 |
| Cc1cc(NCc2cc3n(n2)CCCN(S(C)(=O)=O)C3)ncn1 | -6.593 |
| O=C(NCCc1cccnc1)NCCc1cccs1 | -0.2291 |
| CCc1nccn1C1CCCN(C(=O)c2cnc3onc(C)c3c2)C1 (stereo not given) | -19.2 |
| COc1ccc2c(c1)CC(NCc1cccc(OCC(N)=O)c1)CC2 (stereo not given) | 2.98 |

| Compound | Percent Effect [%] |
| --- | --- |
| CO[C@H]1CCN(C(=O)c2ccc3[nH]nnc3c2)C[C@@]12CCCO2 | 102.9 |
| O=C(O)C(F)(F)F.O=C([C@H]1CCCO1)N1CCCC2(CCN(Cc3ccncc3)C2=O)C1 (stereo not given in full) | 14.29 |
| COc1ccnc(NC(=O)c2cscc2C)c1 | -3.049 |
| Cn1cccc1C(=O)NS(=O)(=O)c1cnn(-c2ccccc2F)c1 | -15.01 |
| COCCNC(=O)[C@H]1C[C@@H]2CCN(c3ccccc3)C[C@H]2O1.O=C(O)C(F)(F)F | 88.58 |
| CN(C)C(=O)CO[C@@H]1CC[C@H]2[C@H]1OCCN2c1ncccn1.O=C(O)C(F)(F)F | -13.26 |
| Cc1c[nH]nc1C1CCN(C(=O)C2CCOCC2)C1 (stereo not given) | 146.2 |
| O=C(O)C(F)(F)F.c1csc(CN2CCCn3cnc(COCC4CC4)c3C2)n1 | -1.239 |
| C=C(C)CN(Cc1cccc(O)c1)C1CCC(O)CC1 (stereo not given) | 3.823 |
| CCc1nc2c(NCC3COc4ccccc4C3)ncnc2o1 (stereo not given) | -41.62 |
| Cc1ccc(C(=O)N2CCC3(CCC(=O)N(CCN(C)C)C3)CC2)nc1 | 13.38 |
| COCCn1ccnc1C1CCCN(c2ncnc3c2CCC3)C1 (stereo not given) | -0.4091 |
| CS(=O)(=O)Nc1cccc(CNC(=O)CCNC(=O)c2cccs2)c1 | 4.351 |
| CC(Nc1cccc(Oc2ccc(C#N)cn2)c1)C(=O)NC1CC1 (stereo not given) | 4.844 |
| Cc1noc(C)c1C(C)NC(=O)N1CCCN(C(=O)c2ccsc2)CC1 (stereo not given) | 6.672 |
| O=C(CC1CCCO1)NCCc1ccc(Br)cc1F (stereo not given) | 2.724 |
| CC(C)Oc1ccccc1-c1cc(CN)ccc1F | 10.62 |
| CSCc1noc(CN2CCC3(CC2)CC(=O)N(CC=C(C)C)C3)n1 | 10.72 |
| CN(C)C1CCCN(C(=O)NCCNC(=O)C2CCCCC2)C1 (stereo not given) | 2.915 |
| CC(SCc1cc(Br)cc2cccnc12)C(N)=O (stereo not given) | -22.01 |
| O=C(C1CCOC1)N1CCN(CC(F)(F)F)c2ccccc21 (stereo not given) | 125.3 |
| c1ccc(-c2cnn3cc(CN4CCC5(CCO5)CC4)cnc23)cc1 | -14.3 |
| Cc1cc(N2CCCN(C(=O)Cc3cc(F)cc(F)c3)CC2)ccn1 | -40.46 |
| Cc1cccc(C)c1Oc1ncccc1CNC(=O)C1COC(=O)N1 (stereo not given) | 89.56 |

| Compound | Percent Effect [%] |
| --- | --- |
| Cc1cccc(C(C(=O)NCCCc2ccncc2)N(C)C)c1 (stereo not given) | -9.46 |
| Cc1nn(C)c(N(C)C)c1CNCC(O)c1ccccc1F (stereo not given) | 78.77 |
| CNC(=O)[C@@]12CCC3(CCN(S(=O)(=O)C4CC4)CC3)[C@@H]1CN(C(C)=O)C2 | 108 |
| CC(CS(C)(=O)=O)NCc1cc(Cl)ccc1F (stereo not given) | 6.588 |
| O=C(NCc1cc(F)ccc1F)Nc1ccn(CC(F)F)n1 | -16.02 |
| Cc1nc(NCCSc2cnn[nH]2)c2cccnc2n1 | 2.11 |
| CN1CCCCC12CCN(c1nncs1)CC2.O=C(O)C(F)(F)F | -22.78 |
| Cc1cc(C2CCCN(C(=O)c3ccc(OCC4CC4)nc3)C2)n[nH]1 (stereo not given) | -13.31 |
| COc1ccc(C[C@@H]2CC[C@H](CN(C)C3CCN(C)CC3)O2)cc1 | 15.35 |
| Cc1cnc(N2CC3(CCN(C(=O)c4cccnc4)C3)C2)nc1.O=C(O)C(F)(F)F | -3.598 |
| Cn1cc(CN2C[C@@H](N3CCCC3=O)[C@H]3OCCC[C@H]32)cn1 | 16.86 |
| COCC1CN(c2ncc(F)cn2)Cc2cnn(C)c21.O=C(O)C(F)(F)F.O=C(O)C(F)(F)F (stereo not given) | 94.8 |
| Cc1c(NCc2ccc(C#N)cc2)cccc1S(=O)(=O)NC1CC1 | -7.698 |
| CC(C)(Oc1ccc(C(N)=O)cc1)C(=O)N(CCC#N)CC1CCCO1 (stereo not given) | 108.9 |
| CC(C)N1CCC(N2CCC(C(=O)N(C)C)CC2)CC1.O=C(O)C(F)(F)F.O=C(O)C(F)(F)F | 105.3 |
| CCOc1cccnc1C(=O)N1CC=C(c2ccc(O)cc2)CC1 | -4.198 |
| Cc1nc(CNC(=O)NCC(O)c2cccc(Cl)c2)cs1 (stereo not given) | -14.28 |
| CCCOCC(=O)NS(=O)(=O)c1ccc2c(c1)OCCCO2 | -2.018 |
| CC(C)Oc1cccc(CN(C)C(=O)Cc2ccon2)c1 | 7.051 |
| O=C1CCC(C(=O)NCc2nn(-c3ccccc3)c3c2CCC3)CN1 (stereo not given) | 1.199 |
| CC[C@H]1CN(S(C)(=O)=O)CC[C@H]1CC(=O)NCCSC | -2.393 |
| Cc1ncc2c(n1)CN(CC(=O)Nc1cccnc1)CC2 | 115.5 |
| Cc1ccc(CN2CCC[C@@H]3CN(C(=O)c4ccco4)C[C@@H]32)o1.O=C(O)C(F)(F)F | -0.1922 |
| O=C(CCC1CC1)N1C[C@@H](CN2CCCC2)[C@@H](CO)C1 | -10.86 |

| Compound | Percent Effect [%] |
| --- | --- |
| O=C(O)C(F)(F)F.c1coc(CN2CCn3c(COCC4CC4)nnc3C2)c1 | -16.88 |
| CN(C)C(=O)[C@@H]1C[C@@H]2CCN(C3CCOCC3)C[C@@H]2O1 | 104.3 |
| CC(C)n1cc(CN2CCCN(C(=O)c3cccn3C)CC2)cn1 | 7.673 |
| Fc1cccc(C(NCc2ncc[nH]2)c2ccccc2)c1 (stereo not given) | -7.792 |
| Fc1ccc(CN2CCC3(CCN(Cc4nccs4)CC3)C2)cc1.O=C(O)C(F)(F)F.O=C(O)C(F)(F)F | -8.456 |
| CN(Cc1cccnc1)[C@@H]1CN(C(=O)c2ccno2)[C@@H]2CCCO[C@H]12.O=C(O)C(F)(F)F.O=C(O)C(F)(F)F | 103.3 |
| O=C(CCc1ccccn1)N1CCCC1 | 132.5 |
| CCNC(=O)c1ccnc(CC2COc3c(cccc3OC)C2)c1 (stereo not given) | 109.1 |
| O=C(Cc1cccs1)N1C[C@@H]2COC[C@]2(COCc2cccnc2)C1.O=C(O)C(F)(F)F | -3.131 |
| COc1ccc(CNC(Cn2cncn2)c2ccccc2)cc1O (stereo not given) | -2.426 |
| COCc1ccccc1C(=O)NCCCN1CCCC1C(=O)N(C)C (stereo not given) | -20.3 |
| CN1CC2(CCN(S(=O)(=O)C3CC3)CC2)c2ccccc21.O=C(O)C(F)(F)F | -12.74 |
| CN(Cc1cn2c(n1)CN(Cc1ccc(F)cc1)CC2)Cc1ccco1.O=C(O)C(F)(F)F.O=C(O)C(F)(F)F | 12.2 |
| CCc1cc(N(C)Cc2noc(C(C)C)n2)nc(N2CCOCC2)n1 | -7.429 |
| COc1ccccc1-c1nc(C(=O)N(C)C)n2ccncc12 | 107.3 |
| CC(=O)N1CC[C@@H]2CN(Cc3cccc(Cl)c3)S(=O)(=O)[C@@H]2CC1 | -7.404 |
| O=C(O)C(F)(F)F.c1coc(CN2CC[C@H]3O[C@@H](COCC4CC4)CC[C@H]32)c1 | 103.1 |
| Cc1cnn(CC2CCCCN2C(=O)c2ccc3nnc(C)n3c2)c1 (stereo not given) | -9.496 |
| CC(c1ccccn1)N(C)C(=O)CN1CCN(c2ccccn2)CC1 (stereo not given) | -2.14 |
| COCC1CC2(CCN(C(=O)c3ccco3)CC2)CN1C(C)C.O=C(O)C(F)(F)F (stereo not given) | 111.9 |
| O=C(O)C(F)(F)F.OCCOCc1n[nH]c2c1CN(Cc1ccco1)C2 | 3.715 |
| COCCNC(=O)Nc1ccc(CN2CCOC2=O)cc1 | -11.28 |
| O=C1NCCN1C1CCN(c2ccnc(-c3ccccc3)n2)CC1 | 10.01 |
